The values that follow come from PubChem BioAssay AID2284370 (EPA ToxCast).

Records with an inconclusive call do not appear. Calls of active or inactive are those of the source. Rule for the calls: active = hit-call score of the fitted dose curve at least 0.9, where 1 is the maximum; inconclusive = response in the unintended direction; inactive = score below 0.9.

Sequence of human Androgen Receptor (AR), AR (gene 367) (P10275 whole entry, looked up): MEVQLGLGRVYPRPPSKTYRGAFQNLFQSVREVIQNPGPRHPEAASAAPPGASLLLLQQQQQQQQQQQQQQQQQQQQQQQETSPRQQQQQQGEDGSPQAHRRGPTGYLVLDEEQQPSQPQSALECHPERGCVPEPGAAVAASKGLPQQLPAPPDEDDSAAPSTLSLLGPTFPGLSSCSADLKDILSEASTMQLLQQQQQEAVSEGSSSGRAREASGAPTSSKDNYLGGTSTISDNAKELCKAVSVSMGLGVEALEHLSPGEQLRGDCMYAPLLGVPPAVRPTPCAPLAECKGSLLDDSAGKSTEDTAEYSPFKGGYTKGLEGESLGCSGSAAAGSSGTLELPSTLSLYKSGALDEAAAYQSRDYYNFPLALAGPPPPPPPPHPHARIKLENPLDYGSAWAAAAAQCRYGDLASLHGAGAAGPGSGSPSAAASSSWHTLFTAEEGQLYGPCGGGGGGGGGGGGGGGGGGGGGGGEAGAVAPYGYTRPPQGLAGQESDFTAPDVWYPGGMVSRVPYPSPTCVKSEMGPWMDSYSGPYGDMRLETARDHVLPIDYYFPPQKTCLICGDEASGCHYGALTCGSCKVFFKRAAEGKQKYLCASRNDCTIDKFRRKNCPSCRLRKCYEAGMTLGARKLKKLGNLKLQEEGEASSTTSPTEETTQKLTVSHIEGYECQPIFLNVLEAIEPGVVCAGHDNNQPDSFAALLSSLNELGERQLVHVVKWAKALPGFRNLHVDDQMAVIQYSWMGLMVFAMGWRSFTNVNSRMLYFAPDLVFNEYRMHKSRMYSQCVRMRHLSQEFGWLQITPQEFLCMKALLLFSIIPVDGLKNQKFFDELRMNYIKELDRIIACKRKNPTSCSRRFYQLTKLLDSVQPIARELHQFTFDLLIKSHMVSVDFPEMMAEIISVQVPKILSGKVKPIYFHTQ

In this experiment the target is human Androgen Receptor (AR), AR (gene 367) (UniProt P10275). The experiment in a line: ATG_hAR_EcoTox2: Attagene TRANS-FACTORIAL EcoTox-2 HepG2 Assay for human Androgen Receptor (AR). Here is the method:
ATG_EcoTox2 is a cell-based, multiplexed assay created by modifying the existing Attagene TRANS-FACTORIAL system to include a panel of nuclear receptors from some or all the following species: human (Homo sapiens), african clawed frog (Xenopus laevis), rainbow trout (Oncorhynchus mykiss), japanese medaka (Oryzias latipes), and zebrafish (Danio rerio). The ECOTOX2-FACTORIAL format uses HepG2, a human liver cell line, with measurements taken at 24 hours after chemical dosing in a 24-well plate. ATG_hAR_EcoTox2 is one of 29 assay components calculated in the ATG_EcoTox2 assay. It is designed to make measurements of mRNA induction, a form of inducible reporter, as detected with fluorescence intensity signals by Reverse transcription polymerase chain reaction (RT-PCR) and Capillary electrophoresis technology.The assay endpoint ATG_hAR_EcoTox2 was analyzed in the positive analysis fitting direction relative to DMSO as the negative control and baseline of activity. Using a type of inducible reporter, measures of mRNA for gain-of-signal activity can be used to understand the reporter gene at the transcription factor-level as they relate to the gene AR. Furthermore, this assay endpoint can be referred to as a primary readout, because this assay has produced multiple assay endpoints where this one serves a reporter gene function. To generalize the intended target to other relatable targets, this assay endpoint is annotated to the nuclear receptor intended target family, where the subfamily is steroidal.
Human liver HepG2 cells are transiently transfected with multiple reporter transcription units (MRTUs) in 6-well plates using FuGene 6 reagent (Roche; 3 ml FuGene/1 mg DNA). The MRTU constructs are regulated by a cis-regulating element (promoter). Each RTU expresses a GAL4-UAS that regulates the transcription of a nearby target reporter gene sequence. A major difference between the CIS and TRANS system is that in CIS activities of endogenous TFs are measured, whereas the TRANS assay evaluates changes in activities of exogenous, chimeric NR-Gal4 proteins. […] At the end of 24 hour incubation, total RNA was isolated using TriZol reagent (Invitrogen). The isolated RNA is then reverse-transcribed using oligo(dT) primer and Mo-MLV reverse transcriptase (Invitrogen) with DNAse I (Ambion) treatment for 30 min. The one-tenth of the produced cDNA was amplified by PCR using Taq DNA polymerase (Invitrogen) and two reporter sequence-specific primers. […] The fragments were purified using Qiaquick PCR columns (Qiagen), analyzed on an ABI 3130xL genetic analyzer (Applied Biosystems) with peak positions identified by using a set of X-rhodamine (ROX)-labeled MapMarker1000 molecular weight standards (BioVentures). […]
For `CC(c1cc2ccccc2s1)N(O)C(N)=O` (centres undefined), the result was inactive. Take `CC(C)(Oc1ccc(C2CC2(Cl)Cl)cc1)C(=O)O` (centres undefined): the compound was classed as inactive. For the compound `CC(C)OC(=O)C(C)(C)Oc1ccc(C(=O)c2ccc(Cl)cc2)cc1`, the outcome was inactive. The result for `Cc1ccc(C)c(OCCCC(C)(C)C(=O)O)c1` reads “inactive”.
